D1 ag – activates the human D1 dopamine receptor | P21728 | HEK293 T-REx D1 cells, calcium flux, agonist mode | activation, % at 2 µM | actives 1% (n = 360,000) | AID 504660; in the data active = activation above about 30%; also: 0% is about no effect
Target sequence (P21728 whole entry, looked up): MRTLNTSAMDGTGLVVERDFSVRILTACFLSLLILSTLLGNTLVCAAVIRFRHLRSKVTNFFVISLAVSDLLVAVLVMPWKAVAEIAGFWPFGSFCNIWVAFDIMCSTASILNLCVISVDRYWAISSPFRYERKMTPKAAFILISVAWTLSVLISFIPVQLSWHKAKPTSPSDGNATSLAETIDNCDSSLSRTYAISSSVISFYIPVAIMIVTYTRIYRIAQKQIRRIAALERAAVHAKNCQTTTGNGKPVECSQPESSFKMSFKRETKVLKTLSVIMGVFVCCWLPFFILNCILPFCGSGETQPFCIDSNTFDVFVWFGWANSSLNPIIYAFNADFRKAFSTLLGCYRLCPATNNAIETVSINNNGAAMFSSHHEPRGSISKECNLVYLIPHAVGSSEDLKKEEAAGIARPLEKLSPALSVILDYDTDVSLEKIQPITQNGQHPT
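Inducible HEK293 T-REx D1 cells, force-coupled to calcium signalling, were plated at 4000 cells/well with tetracycline and held overnight at 30 C. After no-wash calcium dye loading, compound-evoked calcium rise over 180 s flagged agonists.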
DRD3 agonist – agonists of human D3 dopamine receptor. max activation, %. AID 652048. D3R DiscoveRx beta-arrestin cells, luminescence, 90 min. actives 0.58% (n = 410,000). P35462; in the data active = max activation above about 30%; also: 0% is about no effect
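Cells at 1500/well, incubated overnight, then treated with pinned compounds (dopamine as control) for 90 min at 37 degrees C. DiscoveRx reagent added for 30 - 60 minutes at room temperature; luminescence read.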
D3 antag – antagonists of human D3 dopamine receptor; P35462; D3R cells, DiscoveRx beta-arrestin luminescence, antagonist mode; active compounds read low; max response, negative = inhibition, %; actives 2.5% (n = 360,000); AID 652054; in the data active = max response below about -50%; inconclusive = no clear call, values can overlap the other calls; also: % is scaled to controls: 0 for no effect and ±100 for the full control effect
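Cells plated overnight at 1500 cells/well, then exposed to library compounds with dopamine controls for 90 minutes at 37 degrees C. DiscoveRx reagent added for 30–60 minutes at room temperature; luminescence read, quantitative HTS format.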
D1 antag – antagonists of human D1 dopamine receptor; P21728; HEK293 TREx D1 cells, calcium flux, dopamine EC80; active compounds read low; activity change, negative = inhibition, % at 10 µM; actives 3.2% (n = 360,000); AID 504652; in the data active = activity change below about -30%; also: % is scaled to controls: 0 for no effect and ±100 for the full control effect
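Kinetic fluorescence of a calcium dye serves as the read-out. D1-expressing Hek293 Trex cells, induced overnight at 30 C, are exposed to compound for 180 s before an EC80 dopamine addition, then read 180 s further.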
D1 PAM – human D1 dopamine receptor positive modulation; HEK293 TREx D1 cells, calcium flux, dopamine EC20 potentiation; potentiation, % at 10 µM; actives 0.036% (n = 360,000); AID 504651; in the data active = potentiation above about 30%; also: 0% is about no effect
The depositor's hits bear a star; ? = inconclusive; . = no result given. Rows were chosen to be rich in hits. Some 6.1% of all compounds tested hit in one or more screens of this group.

SMILES	D1 ag	DRD3 agonist	D3 antag	D1 antag	D1 PAM
CCN(CC)C(=O)Nc1ccc(C(=O)OC)cc1	1.1	0.5	-69.0*	-2.5	-1.6
CN1CCN(C(CNC(=O)C(=O)Nc2cccc(Cl)c2)c2ccc3c(c2)OCO3)CC1 (centres undefined)	23.8	-7.0	.	-3.2	-3.7
CCOc1ccc(S(=O)(=O)Nc2ccc(C(=O)NCC3(N4CCCCC4)CCCCC3)cc2)cc1	54.1*	-14.9	1.3	9.2	2.0
O=C(Nc1ccccc1C(=O)NCCCN1CCOCC1)c1ccc(Cl)cc1	7.0	-17.5	-54.0*	-9.3	1.6
CN=c1scc(C)n1/N=C/c1ccc(O)cc1	2.5	5.5	13.6	-2.1	-3.1
CCOC(=O)c1c(C)oc2ccc(OCC(=O)C(C)(C)C)cc12	5.3	0.9	76.0	4.0	1.1
CCOc1ccccc1NC(=S)N(Cc1cc2ccc(C)cc2[nH]c1=O)CC1CCCN1CC (centres undefined)	4.2	-7.9	?	-5.6	-4.6
CC(C)(Oc1ccc(Cl)cc1)C(=O)NC1CCN(Cc2ccccc2)CC1	8.3	-27.7	-82.3*	-51.2*	-4.7
CCOc1ccc(CCNC(=O)Cn2nnc(-c3ccccc3Cl)n2)cc1OCC	-0.3	8.3	.	0.8	-3.5
FC(F)(F)c1cc(CCN2CCNC[C@H]2Cc2cccc3ccccc23)cc(C(F)(F)F)c1	44.6*	5.7	0.0	12.5	7.5
COC(=O)/C=C/c1cnc[nH]1	2.0	-9.9	?	-30.9*	8.4
COc1cccc(-n2nnc(S(=O)(=O)c3ccc(C)cc3)c2N)c1	13.5	3.3	20.2	-35.9*	0.6
COc1ccc(-c2cc(C(=O)N3CCOCC3)no2)cc1OC	3.1	-2.8	-18.2	-32.4*	-10.8
COc1ccc(Cl)cc1Cn1c(C)c(C(=O)NCc2ccc(C#N)cc2)sc1=O	.	-1.4	-50.3*	.	.
OCc1ccccc1OCCCN1CCC(Cc2ccccc2)CC1	4.8	-25.4	-66.0*	-39.2*	-5.5
COc1ccc(Cl)cc1N1CCN(CCNC(=O)Nc2ccccc2C)CC1	7.9	-17.4	-131.1*	-14.8	-9.6
COc1ccc(CN2C(=O)C(C)Nc3ncnc(N4CCc5ccccc5C4)c32)cc1 (centres undefined)	.	-1.1	3.7	.	.
O=C(Nc1ccccc1)Nc1ccc(F)c([N+](=O)[O-])c1	29.5	-10.1	-11.5	-47.7*	-10.7
c1coc(C2Nc3cccc4cccc(c34)N2)c1	0.4	.	.	-6.5	-3.4
CCOC(=O)c1ccc(N2C(=O)C=CC2=O)cc1	-1.6	3.5	-81.7*	0.3	1.3
CC(=O)C1=NOC2C(=O)N(c3ccc(Cl)cc3)C(=O)C12 (centres undefined)	50.5*	2.8	1.6	-0.5	1.4
CC(OC(=O)Cc1n[nH]c(=O)c2ccccc12)C(=O)N(C)c1ccccc1 (centres undefined)	.	0.6	-12.7	.	.
Cc1cccc(S(=O)(=O)C(C#N)c2nc3ccccc3nc2N2CCCC2)c1 (centres undefined)	33.9*	-0.2	0.0	-8.2	-8.8
CCOC(=O)c1c(-c2ccc(C)o2)csc1NC(=S)NC(=O)N(C)C	0.9	1.5	-55.0*	6.7	9.2
CC[C@@H]1CCC[C@@H](O)[C@@H](C)C(=O)O[C@H](C)[C@@H](C)C/C=C(C)/C(OC)=C\C(=O)N(C)C([C@@H](C)CC)C(=O)N(C)[C@@H](C(C)C)C(=O)N(C)[C@@H](COC)C(=O)N2CCC[C@H]2C(=O)N(C)[C@@H](C(C)C)C(=O)N2CCC[C@H]2C(=O)O1 (some centres undefined)	.	8.4	0.9	.	.
SMILES	D1 ag	DRD3 agonist	D3 antag	D1 antag	D1 PAM
COC(=O)c1c(NC(=O)COC(=O)C2CCC2)sc(C)c1C	1.4	9.9	5.4	-6.8	1.1
CCc1ccc(NC(=O)NCCN2CCN(c3ccc(OC)cc3)CC2)cc1	4.9	-0.3	-26.6	2.0	5.5
CCCC1=Nc2cc(C(=O)NCc3ccccc3)ccc2Sc2ccccc21	13.8	-13.1	.	2.2	-3.5
CCc1ccc(NC(=O)c2ccc(F)c(S(=O)(=O)N3CCN(c4ccc(OC)cc4)CC3)c2)cc1	1.7	14.8	.	-45.0*	-3.5
CC(C)C(=O)Nc1cccc(COc2ccc(CN(Cc3ccccc3)C(=O)OC(C)(C)C)cc2)c1	.	36.1*	104.8	.	.
C/C(=N\Nc1ccc(S(=O)(=O)Nc2ccc(Cl)cc2)cc1[N+](=O)[O-])c1ccc(N2CCOCC2)cc1	-0.9	-0.7	?	5.7	5.2
CCN(CC)c1ccc(/C=C2/C(=O)ON=C2C)cc1	14.9	6.1	-7.4	-13.6	-9.2
CCCc1cc(C(=O)Nc2ccc(F)c(Cl)c2)no1	4.9	-19.4	-50.7*	-10.0	-4.7
FC(F)(F)c1cccc(NC(=S)N2CCN(c3cccc(C(F)(F)F)c3)CC2)c1	1.8	-7.3	-21.3	-7.0	-5.6
NS(=O)(=O)c1ccc(N=Nc2ccc(O)c3ncccc23)cc1	5.2	3.5	?	2.6	-0.7
C/C=C(\C)C(=O)OC1[C@H](OC(C)=O)C2(CO)C(CC1(C)C)C1=CCC3C4(C)CCC(O[C@@H]5O[C@H](C(=O)O)[C@@H](O[C@@H]6O[C@H](CO)[C@@H](O)[C@H](O)[C@H]6O)[C@H](O)[C@H]5O[C@H]5O[C@H](CO)[C@@H](O)[C@H](O)[C@H]5O)[C@](C)(CO)C4CCC3(C)[C@]1(C)C[C@H]2O (some centres undefined)	.	-44.0	-120.7*	.	.
O=C(CN1CCOCC1)Nc1nc2ccc(F)cc2s1	1.6	1.6	-7.3	1.9	4.8
CCC(=O)NC(c1ccc(F)cc1)c1cc(Cl)c2cccnc2c1O (centres undefined)	8.2	.	.	-7.0	6.0
Cc1nnc(NC(=O)c2nc(S(=O)(=O)Cc3ccccc3C)ncc2Cl)s1	4.0	-10.1	-50.2*	6.6	-2.3
CC(C)Cn1c([N+](=O)[O-])nc2c1c(=O)[nH]c(=O)n2C	2.8	-10.2	-13.2	8.9	-0.7
CCOc1ccc(NC(=O)NC23CC4CC(CC(C4)C2)C3)cc1	13.0	-5.9	-23.7	-31.4*	-5.5
O=C1/C(=C\c2ccco2)SC(=S)N1c1ccc(O)cc1	3.0	-3.3	-25.9	-31.2*	-2.2
CCNC(=O)NC1c2ccccc2CSc2ccccc21 (centres undefined)	.	-9.8	7.0	.	.
CC1(C(=O)NS(=O)(=O)c2ccc(Cl)s2)CCN1C(=O)c1ccccc1CCc1ccccc1 (centres undefined)	.	-0.2	?	.	.
O=C(CN1CCc2ccccc2C1)Nc1ccc(Br)cc1	3.2	-3.4	-52.1*	0.6	-2.4
